An excerpt weighted towards active compounds, which were near 2.8% of everything screened.
zVAD death inh – L929 zVAD cell death inhibition; actives 0.38% (n = 220,000); L929 zVAD necroptosis rescue, ATP luminescence, 24 h; with zVAD 60 µM; viability rescue, % at 10 µM; AID 1377;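 active = activation, scaled between plate controls, above about 75%, limit read from the data; inactive = activation under that limit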
TNF death inh – inhibitors of TNF-alpha induced necroptosis in Jurkat FADD-/- cells | AID 463075 | activation (protection from cell death), % at 10 µM | actives 0.068% (n = 220,000) | Jurkat FADD-/- TNF necroptosis rescue, ATP luminescence, 24 h; 0 = TNF only, 100 = no-TNF cells;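 active = activation, meaning protection from cell death, of at least 50% relative to plate controls; inactive = activation below 50%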;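 note: necroptosis triggered by 40 ng/mL TNF-alpha added together with compound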
Mcl1-Bid inh – disrupts binding of human Mcl-1 to Bid peptide. TR-FRET Mcl-1/Bid-Dy647 peptide binding, 1536-well. inhibition, % at 21.7 µM. actives 0.97% (n = 220,000). AID 1021;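 active = compounds that cut the binding signal by more than half at the single screening dose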;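 note: His-tagged Mcl-1 with europium anti-His antibody binding Bid BH3 peptide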
Target sequence (Q07820 whole entry, looked up): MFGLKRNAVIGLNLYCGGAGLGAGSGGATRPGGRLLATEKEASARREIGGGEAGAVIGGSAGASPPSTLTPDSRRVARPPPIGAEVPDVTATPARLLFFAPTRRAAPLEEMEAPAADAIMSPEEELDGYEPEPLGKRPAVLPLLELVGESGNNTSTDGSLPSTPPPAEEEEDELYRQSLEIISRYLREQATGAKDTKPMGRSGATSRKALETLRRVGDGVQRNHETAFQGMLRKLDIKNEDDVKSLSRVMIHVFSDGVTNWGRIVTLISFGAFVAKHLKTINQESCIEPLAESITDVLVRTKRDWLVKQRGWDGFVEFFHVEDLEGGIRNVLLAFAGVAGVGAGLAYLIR
Bim-Mcl-1 – inhibitors of Bim-Mcl-1 interaction, human; actives 0.1% (n = 190,000); Bead-based flow cytometry, Bim peptide-Mcl-1 binding; Q07820; inhibition, % at 10 µM; in the data active = inhibition above about 40%
m-calpain inh – blocks pig calpain II enzyme activity. AID 1236. purified calpain II, fluorogenic peptide substrate, 30 min. actives 0.37% (n = 220,000). inhibition, % at 16 µM;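 active = inhibition above about 50%, limit read from the data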
Mcl1-Noxa inh – Mcl-1/Noxa interaction inhibition; AID 1022; inhibition, % at 21.7 µM; Q07820; TR-FRET Mcl-1/Noxa peptide binding, 2 h; actives 1.5% (n = 220,000);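 active = compounds that cut the protein-peptide binding signal by more than 50% relative to plate controls in a single-dose test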;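 note: His-tagged Mcl-1 with rhodamine Noxa BH3 peptide and terbium anti-His antibody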
Large screens that a line does not name were inactive.

Cc1ccc(-c2nnn(CC(=O)Nc3ccccc3-c3ccccc3)n2)c(-n2cnnn2)c1	none
O=C(Cn1nc(-c2ccc3c(c2)OCCO3)ccc1=O)Nc1ccc(N2CCOCC2)cc1	none
Cc1ccc(C(=O)NNC(=O)c2cc(OCC(F)(F)F)ccc2OCC(F)(F)F)cc1	none
Cc1cnc(C(=O)OCC(=O)Nc2oc(-c3ccccc3)c(-c3ccccc3)c2C#N)cn1	Mcl1-Noxa inh 54
O=c1oc2cc([N+](=O)[O-])ccc2nc1/C=C(O)/C=C/c1ccccc1	Mcl1-Noxa inh 72.2 (no result: Bim-Mcl-1)
O=c1c(C=NCCCO)c(-c2ccccc2)[nH]n1-c1nc2ccccc2s1	Mcl1-Bid inh 61.5
Cn1c(N)c(C(=O)COC(=O)c2cc(-c3ccco3)nc3ccccc23)c(=O)n(Cc2ccccc2)c1=O	Mcl1-Noxa inh 106.4
CCC(C)(C)n1nnnc1CN(Cc1ccc(Cl)cc1)Cc1ccco1	Mcl1-Bid inh 56.9
Cc1cccc(NC(=S)c2nc3ccccc3s2)c1	Mcl1-Bid inh 103.2
CCOC(=O)C1CCN(C(=O)Nc2ccc3c(c2)nc(C)n3C)CC1	none (no result: Mcl1-Noxa inh)
COc1ccc(/C=N/Nc2snc(SC)c2C#N)cc1OC	Mcl1-Noxa inh 66.8
CCN(CC(=O)Nc1ccc(Cl)c(C(F)(F)F)c1)CC(=O)NC1CCS(=O)(=O)C1 (centres undefined)	none
CN(C)[C@@H]1C(=O)C(C(=O)NCN2CCCC2)=C(O)[C@@]2(O)C(=O)C3=C(O)c4c(O)cccc4[C@@](C)(O)C3CC12 (some centres undefined)	Mcl1-Bid inh 87, Mcl1-Noxa inh 103
Cc1ccccc1Nc1cc(C)c2c(O)cccc2n1	none (no result: zVAD death inh)
Cc1c(C#N)c(NC(=O)CCl)n(Cc2cccs2)c1C	none
O=C1C2C3C=CC(C3=C(c3ccccc3)c3ccccc3)C2C(=O)N1CCO (centres undefined)	none
Fc1ccc(Nc2nc(-c3ccncc3)cs2)cc1	Mcl1-Noxa inh 51
COc1ccc(CNc2ncnc3c2[nH]c2ccccc23)cc1	none (no result: Bim-Mcl-1)
Nc1ccc(Nc2ccccc2N)cc1	none
Cc1c(C(=O)N2CCC(C)CC2)sc2ncnc(N3CCN(c4ccccc4)CC3)c12	m-calpain inh 63.0
O=C(CSc1nc2c(cnn2-c2ccc(F)cc2)c(=O)[nH]1)N1CCCc2ccccc21	Mcl1-Bid inh 94
CCOC(=O)CC1=CC(C)(CC(=O)OCC)C(C#N)(C#N)C(N)=C1C#N (centres undefined)	none
COc1ccc(CNC(=O)NC(C)(C)c2cccc(C(C)(C)NC(=O)NCc3ccc(OC)cc3)c2)cc1	none
COc1ccccc1N1C(=O)C2ON(c3ccccc3)C(c3ccc(N(C)C)cc3)C2C1=O (centres undefined)	Mcl1-Noxa inh 77.7
S=C(c1ccc2c(c1)OCO2)N1CCCC1	none
CC(=O)Nc1ccc2cc3ccc(NC(C)=O)cc3nc2c1	Mcl1-Noxa inh 59 (no result: Bim-Mcl-1)
CCOC(=O)c1c(N)nn(C(=O)C(C)(C)C)c1-c1ccccc1	none
COc1ccc2c(c1)c1nc3ccccc3nc1n2Cc1ccc(OC)c(OC)c1	none
Cc1ccc[n+](-c2nc3ccccc3nc2C(=C=[N-])C#N)c1	none
CC(C)(CO)NCC#Cc1ccccc1	none
O=Nc1ccc(NOC(=O)c2ccccc2Br)cc1	none
CCOC(=O)C1CCN(C(=O)Nc2ccc3nc(-c4ccco4)c(-c4ccco4)nc3c2)CC1	Mcl1-Noxa inh 97
CC(=O)c1ccc(NC(=S)NNC(=O)c2ccncc2)cc1	Mcl1-Bid inh 92
Cc1ccc(/C=N/n2cc(-c3ccccc3)[nH]c2=S)s1	Mcl1-Noxa inh 53.6
O=C(Nc1nc(-c2cccnc2)cs1)c1cccc([N+](=O)[O-])c1	Mcl1-Noxa inh 63
N#C/C(=C1/CCCCCN1)c1nc2ccccc2s1	Mcl1-Bid inh 98.0
COCCCNC(=O)/C=C/c1ccc(Cl)cc1Cl	none
Oc1ccc(N=Nc2cccc(Cl)c2)cc1C=Nc1ccc(N2CCOCC2)cc1	Mcl1-Bid inh 56, Mcl1-Noxa inh 86

High-throughput results from PubChem.
